High-throughput results: PubChem, National Center for Advancing Translational Sciences (NCATS)
RXFP1 agonist: agonists of human relaxin receptor RXFP1; Q9HBX9; HEK293T-RXFP1 cAMP TR-FRET, 30 min; response scale: percent of porcine relaxin response, buffer zero; Potency, µM (doses to about 57.5 µM), for inactives: top-dose activation, hits mostly activators; 0.3% of 370,000 active; AID 2676; note: potency is the fitted concentration of half-maximal effect; % is set by controls: 0 for no effect and ±100 for the full control effect; nearly all actives have a fitted effect of over 60% in size
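HEK293 cells stably expressing RXFP1, treated 30 min at 37C with compounds plus PDE4 inhibitor Ro 20174; cAMP measured by HTRF TR-FRET. Normalized to buffer and 29 nM porcine relaxin; EC50 by Hill fit.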
RXFP1 antag: antagonists of human relaxin receptor RXFP1; Q9HBX9; activity change, negative = inhibition, % at 57.5 µM; 0.59% of 350,000 active; HEK293-RXFP1, relaxin-stimulated cAMP HTRF, 30 min; stronger effect = lower value;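 active = activity change of -60% or lower, but not beyond a set lower limit; inconclusive = change between -60% and -40%, or beyond the set limit; inactive = change above -40%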; note: % is set by controls: 0 for no effect and ±100 for the full control effect
gsp ag: activates gsp, the McCune-Albright syndrome mutation; gsp mutant cells, cAMP HTRF, 30 min; Potency, µM (doses to about 76.9 µM), without a hit: top-dose activation (cAMP increase), usual class: activators; 0.13% of 340,000 active; AID 624287; active = well fitted activation curve with a large enough effect; inconclusive = small, poorly fitted or top-dose-only effect, or another doubt; inactive = no such curve, though single readings can be large or run the other way; cell line not stated here;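 note: phosphodiesterase inhibitor Ro 20-1724 added with compounds to block cAMP breakdown; potency is the fitted concentration of half-maximal effect; nearly all actives have a fitted effect of over 60% in size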
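Cells in DMEM/10% FBS with G418 were pretreated with compounds in DMSO plus […] (300 uM stock) for 30 min at 37C. cAMP was measured by HTRF (cAMP-d2 plus anti-cAMP antibody-K) after 30 min at room temperature.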
gsp antagonist: antagonists of gsp mutant (McCune-Albright syndrome); gsp-mutant cells, cAMP HTRF, 30 min; Potency, µM (top dose mostly 76.9 µM), for the others: top-dose activity change, negative = inhibition, usual class: inhibitors; 0.4% of 340,000 active; AID 624288; calls by dose curve; cell line not stated here;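 note: intracellular cAMP measured with PDE inhibitor Ro 20-1724 present during compound exposure; potency is the fitted concentration of half-maximal effect; % is set by controls: 0 for no effect and ±100 for the full control effect; nearly all actives have a fitted effect of over 65% in size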
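HTRF cAMP measurement after 30 min RT detection following 30 min, 37C compound treatment alongside […] (added as 300 uM solution) in G418-selected cells seeded at 2000/well and grown 16–24 h.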
PTHR1 ag: agonists of human PTHR1 parathyroid hormone receptor. Q03431. HEK293 GP2 PTHR1 cells, GloSensor cAMP luminescence, 1 h. Potency, µM (series often up to 115 µM), without a hit: top-dose activation, hits mostly activators. 0.075% of 410,000 active. AID 743266; note: potency is the fitted concentration of half-maximal effect; nearly all actives have a fitted effect of over 55% in size
Target sequence (Q03431 whole entry, looked up): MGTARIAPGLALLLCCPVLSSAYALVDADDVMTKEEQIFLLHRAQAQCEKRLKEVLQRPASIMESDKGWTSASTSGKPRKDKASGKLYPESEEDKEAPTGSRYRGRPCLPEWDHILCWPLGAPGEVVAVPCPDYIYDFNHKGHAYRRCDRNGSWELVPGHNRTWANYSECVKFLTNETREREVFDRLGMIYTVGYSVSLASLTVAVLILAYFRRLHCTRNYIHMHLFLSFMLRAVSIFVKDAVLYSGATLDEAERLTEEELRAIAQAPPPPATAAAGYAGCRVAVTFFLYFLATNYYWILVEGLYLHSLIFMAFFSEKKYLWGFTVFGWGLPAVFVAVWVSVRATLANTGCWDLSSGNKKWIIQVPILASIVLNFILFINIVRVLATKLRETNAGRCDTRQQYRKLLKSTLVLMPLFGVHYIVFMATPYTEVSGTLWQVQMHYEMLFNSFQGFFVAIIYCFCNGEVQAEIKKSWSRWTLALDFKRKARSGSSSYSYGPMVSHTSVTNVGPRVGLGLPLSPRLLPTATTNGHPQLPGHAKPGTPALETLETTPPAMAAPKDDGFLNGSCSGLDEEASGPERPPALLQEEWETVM
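HEK-293-derived GP2 cells expressing PTHR1 and a GloSensor cAMP reporter, 3,000/well, plated overnight, given luciferin plus IBMX (each 0.5 mM as added) for 1 h at 37 °C, then compound for 1 h at 37 °C. Luminescence was read after 15 min at room temperature.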
Starred values were filed as active, the others as inactive; i = inactive; ? = inconclusive; nt = no result shown; [ ] = dose if it differs, or a comment. Compounds with a hit are over-represented: about 1% of the library has one in this group of screens. Unless noted, calls come from the whole dose curve; as a rule, active = well fitted curve in the direction sought with a large enough effect; inconclusive = small, poorly fitted or top-dose-only effect, or another doubt; inactive = no such curve, though single readings can be large; an effect the other way counts as inactive or inconclusive.

SMILES	RXFP1 agonist	RXFP1 antag	gsp ag	gsp antagonist	PTHR1 ag
COc1ccc(C(=O)NCC(=O)n2nc(C)cc2C)cc1OC	0%	-4	10µM*	9%	-16%
CC(=O)c1nc(N2C(=O)CC(Cc3ccccc3)C2=O)sc1C (centres undefined)	10%	5	16µM*	10%	i
O=[N+]([O-])c1cc(/C=N/O)ccc1Sc1ccccc1	1%	-60*	9%	7%	i
Cc1cccc2sc(NNC(=O)C3=COCCO3)nc12	-2%	-61*	-5%[15.4 µM]	nt	i
CC1(C)CC(NC(=O)c2sc3cc(Cl)ccc3c2Cl)CC(C)(C)N1	0%	-60*	16%[15.4 µM]	nt	i
COc1ccc(Cl)cc1C(=O)Nc1ccc(NC(=O)C(C)C)cc1	-2%	15	?	-7%	-6%
CCOc1ccc(-c2cc(NC(=O)Nc3ccccc3Cl)c(C(=O)OC)s2)cc1	14%	-10	nt	nt	i
CCOC(=O)c1c(C)oc2nc(C)nc(N(C)Cc3ccccc3)c12	-1%	-19	nt	nt	-44%
Cc1ccccc1NC(=O)C1CCC(CNS(=O)(=O)c2ccc3c(c2)C(C)(C)C(=O)N3C)CC1 (centres undefined)	2%	-12	nt	nt	-16%
COc1cc(S(=O)(=O)NCCc2c(C)[nH]c3ccc(C)cc23)ccc1Br	-1%	-10	nt	nt	-96%
Cc1ccc(Cl)cc1N1CCN(C(=O)Cn2ccc3ccccc3c2=O)CC1	2%	-11	-6%	25µM*	-35%
CCOc1cc(/C=N/Nc2cccc(C(=O)O)c2)ccc1OC(=O)c1ccccc1	1%	-75*	3%	-10%	-23%
Cc1cc(C(=O)N2CCCC(C(=O)c3ccc(Oc4ccccc4)cc3)C2)n[nH]1 (centres undefined)	2%	-85*	-10%	35µM*	-28%
COc1ccc(-c2nnc(SCC(=O)Nc3cc(OC)ccc3OC)nc2-c2ccc(OC)cc2)cc1	-1%	-24	nt	nt	-4%
c1ccc2c(c1)[nH]c1c(N3CCC4(CC3)OCCO4)ncnc12	1%	-36	-26%	32µM*	-24%[57.5 µM]
CCCCC(=O)Nc1ccc(C(=O)OCc2cc(=O)n3ccsc3n2)cc1	4%	-9	nt	nt	i
COc1ccc(OCCCCn2c(C3CC(=O)N(c4cccc(Cl)c4)C3)nc3ccccc32)cc1 (centres undefined)	-1%	nt	nt	nt	-19%
CC(C)C(O)(c1ccccc1)C(CN1CCOCC1)c1ccccc1 (centres undefined)	2%	-12	14%	0%	-8%
COc1ccc(/C=C2/SC(=S)N(c3ccc(S(=O)(=O)Nc4nccs4)cc3)C2=O)cc1	0%	-80*	9%[15.4 µM]	32µM*	-8%
COc1cc2c(C(=O)N(C)c3cccc(C(F)(F)F)c3)cn(CC(C)C)c(=O)c2cc1OC	0%	nt	nt	nt	-45%
COc1ccc(Nc2nnc(-c3ccc(O)cc3)c3ccccc23)cc1	3%	-6	-1%	25µM*	?
C=CCn1c(NS(=O)(=O)c2ccccc2)c(S(=O)(=O)c2ccc(C)cc2)c2nc3ccccc3nc21	2%	nt	?	-10%	-28%
CCCC(C(=O)O)n1c(O)c(C=C2N=c3ccccc3=N2)sc1=S (centres undefined)	-14%	-61*	-40%	-11%	-24%
Cc1cccc(OCC(=O)N/N=C/c2ccc(N(C)C)cc2)c1	-1%	-102*	21%	-13%	-2%
CN(Cc1ccccc1)S(=O)(=O)c1ccc(NS(C)(=O)=O)cc1	1%	-19	9%	-16%	-1%[57.5 µM]
SMILES	RXFP1 agonist	RXFP1 antag	gsp ag	gsp antagonist	PTHR1 ag
Cc1onc(-c2ccccc2)c1C(=O)Cl	nt	-5	nt	nt	nt
CCOc1ccc(C(C(=O)NCC2CCCO2)N(C(=O)c2snc(C(N)=O)c2N)c2cccc(F)c2)cc1 (centres undefined)	0%	-91*	-19%	?	-17%
C(=C\c1ccccc1)/CN1CCN(C(c2ccccc2)c2ccccc2)CC1	1%	-40	nt	-1%	6%
CCOc1ccc(C(C)=O)cc1CN1C(=O)NC2(CCCCCC2)C1=O	-1%	-101*	?	4%	i
CN1c2cc(Cl)ccc2-c2nc(SCC(=O)Nc3ccc(F)cc3F)ncc2S1(=O)=O	32µM*	1	nt	nt	-15%
CCCc1cc(C(=O)Nc2ccc(C(=O)c3ccc(F)cc3)cc2)n(C)n1	1%	-14	21%	35µM*	-30%
COc1cccc([C@H]2Nc3ccc(S(=O)(=O)Nc4cc(C)ccc4C)cc3[C@H]3C=CC[C@H]32)c1	0%	-27	nt	nt	i
CC(Sc1ncnc2sc(-c3ccccc3)cc12)C(=O)NCC1CCCO1 (centres undefined)	2%	-98*	5%	-15%	-10%
C[N+](C)(C)CC(O)CC(=O)[O-] (centres undefined)	nt	9	nt	nt	nt
O=S(=O)(c1ccccc1)N1CCC(c2ccncc2)CC1	-1%	-106*	nt	nt	-78%
CCCc1cc(C(=O)Nc2ccc(C(=O)c3ccccc3)cc2)n(C)n1	0%	-18	4%	?	-45%
O=C(CS(=O)(=O)c1ccccc1)c1cc2ccccc2oc1=O	0%	-29	-49%	-11%	-48%
O=C(c1ccc(C#Cc2ccccc2)o1)N1CCN(c2ccccn2)CC1	5%	13	-15%	35µM*	-3%[57.5 µM]
COc1ccc(NC(=O)/C(Cl)=C(/Cl)S(=O)(=O)Cc2ccc(C)cc2)cn1	0%	-71*	-36%	-8%	-24%
Cc1nnc(Sc2cc(NCCO)c([N+](=O)[O-])c3nonc23)s1	20%	-82*	?	?	-29%
Cc1cc(SCC(=O)N/N=C/c2ccc(O)c(O)c2)nc2ccccc12	-3%	-67*	-28%	-24%	-29%
CC1OC(OC2C(CO)OC(OCC3OC(OC(=O)[C@@]45CCC(C)(C)C[C@@H]4C4=CC[C@@H]6[C@@]7(C)CCC(OC8OCC(O)C(O)C8OC8OC(C)C(O)C(O)C8O)[C@@](C)(CO)C7CC[C@@]6(C)[C@]4(C)CC5)C(O)C(O)C3O)C(O)C2O)C(O)C(O)C1O (some centres undefined)	nt	nt	nt	40µM*	21%
COc1c(C)c2c(c(O)c1C/C=C(\C)CCC(=O)OCCN1CCOCC1)C(=O)OC2	nt	-5	nt	nt	nt
COC(=O)C1=C(C)NC(COC(N)=O)=C(C(=O)OC(C)C)C1c1cccc(Cl)c1Cl (centres undefined)	nt	-25	nt	nt	nt
CCOc1ccc(N(C(=O)c2ccc(Cl)cc2)S(=O)(=O)c2ccc3c(c2)n(C)c(=O)n3C)cc1	-2%	0	nt	nt	-19%
COCCCn1c(SCC(=O)NCc2ccccc2)nc2c(sc3ccccc32)c1=O	?	nt	nt	nt	-40%
COc1ccc2nc(NC(=O)c3nc(S(=O)(=O)Cc4ccccc4F)ncc3Cl)sc2c1	-1%	-83*	nt	nt	-59%
COc1ccc(Cl)cc1NC(=O)CN1C(=O)COc2ccc(S(=O)(=O)NC3CCCC3)cc21	3%	-5	nt	nt	-3%
COc1cccc(NC(=O)c2ccc(-c3ccc([N+](=O)[O-])cc3)o2)c1	2%	-2	-12%	-12%	-39%
COc1ccc(CNC(=O)CN2CCN(C(c3ccccc3)c3ccccc3)CC2)cc1	1%	-25	9%	-17%	-2%
